Screens as filed in PubChem.
TGFb inhibitor: qHTS for Inhibitors of TGF-b. HepG2 CAGA-GFP TGF-b/SMAD3 reporter, GFP fluorescence, 18 h; TGF-beta stimulated, 500 pg/mL final. Potency, µM (series often up to 46.1 µM), hits mostly inhibitors. AID 588855, 2011. actives 1.2% (n = 410,000); also: nearly all actives have a fitted effect of over 65% in size
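HEPG2 CAGA-GFP, 1000 cells/well; 2 h settle, 37 C; cpd via pin tool; TGF-b 500 pg/mL final; 18 h, 37 C; GFP imaging ex488/em500-530; %Activity normalised to -TGF-b and +DMSO controls; CRC fit, curve class.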
HT1080 IDH1KD tx: qHTS for induction of synthetic lethality in tumor cells producing 2HG: qHTS for the HT-1080-IDH1KD cell line. HT-1080 IDH1 knockdown viability, ATP luminescence, 48 h. Potency, µM (series often up to 46.1 µM), usual class: cytotoxic. actives 2% (n = 360,000)
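CellTiter-Glo luminescence after 48 h compound exposure at 37 degrees C of IDH1-knockdown HT-1080 cells in 5% FBS RPMI. %Activity scaled between DMSO wells and cell-free media wells, with curves fitted and assigned curve classes.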
TDP1 cell CPT: qHTS for Inhibitors of human tyrosyl-DNA phosphodiesterase 1 (TDP1): qHTS in cells in presence of CPT | AID 686979, 2013 | Potency, µM (series often up to 46.2 µM), usual class: inhibitors | actives 12% (n = 420,000) | chicken DT40 Tdp1-/-;hTDP1 cells + 20 nM CPT, ATP luminescence, 48 h; also: nearly all actives have a fitted effect of over 55% in size
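Cell growth measured by CellTiter-Glo luminescence after a minimum 48 h, 37 C compound exposure with 20 nM CPT in Tdp1-knockout DT40 cells stably expressing hTDP1, seeded 400/well; qHTS titration format.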
HT1080-NT tox: qHTS for induction of synthetic lethality in tumor cells producing 2HG: qHTS for the HT-1080-NT fibrosarcoma cell line. HT-1080-NT fibrosarcoma viability, CellTiter-Glo ATP luminescence, 48 h. Potency, µM (highest dose often 46.1 µM), usual class: cytotoxic. actives 1.6% (n = 360,000);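 also: NT is the 2HG producing partner of a matched IDH1 knockdown line; nearly all actives have a fitted effect of over 55% in size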
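A 48-hour cytotoxicity screen used HT-1080-NT cells plated 2 hours before compound delivery. ATP-based CellTiter-Glo luminescence measured viability, normalized to DMSO and no-cell controls.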
DT40 TDP1 no CPT: qHTS for Inhibitors of human tyrosyl-DNA phosphodiesterase 1 (TDP1): qHTS in cells in absence of CPT | DT40 Tdp1-/- hTDP1 cells, no CPT, ATP luminescence, 48 h | Potency, µM (series often up to 46.2 µM), hits mostly inhibitors | actives 15% (n = 420,000) | AID 686978, 2013; also: nearly all actives have a fitted effect of over 55% in size
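Readout: luminescence from CellTiter-Glo after 30 min in the dark at RT. Cells: DT40 Tdp1-/- with stable hTDP1, 400/well. Exposure: compounds alone, ≥48 hr, 37 °C.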
HepG2 tox: qHTS for Inhibitors of TGF-b: Cytotox Counterscreen | HepG2 CAGA-GFP viability, ATP luminescence, 18 h | Potency, µM (series often up to 46.1 µM), hits mostly cytotoxic | actives 0.76% (n = 410,000) | AID 588856, 2011
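HepG2 CAGA-GFP cells (1000/well, DMEM with 1% FBS) received compound, then TGF-beta at 500 pg/mL final, and were incubated 18 hours at 37 degrees C. Viability was read by CellTiter-Glo luminescence. Media-only wells were set as complete cell-killing and DMSO as no toxicity.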
Of the large screens only hits and unclear results are named; the others gave an inactive call. Sampled rows, rich in hits. Any-hit rate of the full collection: about 17%. Calls follow the shape of the dose curve; as a rule, active = well fitted curve in the direction sought with a large enough effect; inconclusive = small, poorly fitted or top-dose-only effect, or another doubt; inactive = no such curve, though single readings can be large; an effect the other way counts as inactive or inconclusive.

COc1ccc(S(=O)(=O)N(C)C[C@H]2Oc3ncc(Br)cc3C(=O)N([C@@H](C)CO)C[C@@H]2C)cc1	TDP1 cell CPT inconclusive, DT40 TDP1 no CPT 12µM
Cc1ccc2nc(N(CCCN(C)C)C(=O)c3ccc(S(=O)(=O)N(C)C)cc3)sc2c1	none
Cc1ccc(C2c3c(-c4ccccc4O)n[nH]c3C(=O)N2Cc2ccncc2)cc1 (stereo not drawn)	HT1080 IDH1KD tx inconclusive, TDP1 cell CPT inconclusive, HT1080-NT tox inconclusive, DT40 TDP1 no CPT 23.1µM
C/C(=N\NC(=O)c1cc(-c2cccc([N+](=O)[O-])c2)n[nH]1)c1ccccc1O	TGFb inhibitor inconclusive, HT1080 IDH1KD tx 23µM, TDP1 cell CPT inconclusive, HT1080-NT tox inconclusive, DT40 TDP1 no CPT inconclusive
CCc1ccc(C2c3c(-c4cc(C)ccc4O)n[nH]c3C(=O)N2Cc2cccnc2)cc1 (stereo not drawn)	TGFb inhibitor inconclusive, TDP1 cell CPT inconclusive, DT40 TDP1 no CPT inconclusive, HepG2 tox 20µM (no result: HT1080 IDH1KD tx, HT1080-NT tox)
c1ccc(-c2csc(N3CCSCC3)n2)cc1	none
CC(=O)c1ccc(-c2cccc(-c3nc4ccccn4c3NC3CCCCC3)c2)cc1	TGFb inhibitor inconclusive, HT1080 IDH1KD tx inconclusive, TDP1 cell CPT 23µM, HT1080-NT tox inconclusive, DT40 TDP1 no CPT 15µM
CCOC(=O)c1ccc(N2C(=O)c3n[nH]c(-c4cccs4)c3C2c2ccc(CC)cc2)cc1 (stereo not drawn)	TGFb inhibitor 0.891µM, TDP1 cell CPT 14.6µM, DT40 TDP1 no CPT 11.6µM (no result: HT1080 IDH1KD tx, HT1080-NT tox)
CCOc1ccccc1CNC(=O)c1cc2n(n1)CCCN(Cc1ccc(C)cc1)C2=O	TGFb inhibitor inconclusive, TDP1 cell CPT 16.4µM, DT40 TDP1 no CPT 14.6µM (no result: HT1080 IDH1KD tx, HT1080-NT tox)
O=C(Nc1ccc(Cl)cc1Cl)c1cc(S(=O)(=O)N2CCCCCC2)ccc1F	TDP1 cell CPT inconclusive, DT40 TDP1 no CPT inconclusive (no result: HT1080 IDH1KD tx, HT1080-NT tox)
COc1ccc(Cc2nnc(SC)n2-c2ccc(F)cc2)cc1OC	none
O=C(COC(=O)c1ccco1)c1ccc(Cl)cc1	DT40 TDP1 no CPT 1.3µM
S=C(NCCC1=CCCCC1)NCc1ccco1	HT1080 IDH1KD tx inconclusive, TDP1 cell CPT 16µM, DT40 TDP1 no CPT 10µM
CC1CN(S(=O)(=O)c2ccc(Cl)c(S(=O)(=O)N3CC(C)OC(C)C3)c2)CC(C)O1 (stereo not drawn)	TDP1 cell CPT inconclusive, DT40 TDP1 no CPT 15µM
CCCCCCC(=O)N=Nc1c(O)[nH]c2ccc([N+](=O)[O-])cc12	TDP1 cell CPT inconclusive, DT40 TDP1 no CPT inconclusive
COc1ccc(CNC(=O)c2ccc(SC)cc2OC)cc1	none
NS(=O)(=O)c1cccc(NC(=S)NC(=O)C23CC4CC(CC(C4)C2)C3)c1	TGFb inhibitor inconclusive, TDP1 cell CPT inconclusive, DT40 TDP1 no CPT 21µM
Cc1cccc(OCCC(=O)Nc2ccc(C)c(S(=O)(=O)N3CCCCC3)c2)c1	TGFb inhibitor inconclusive, TDP1 cell CPT inconclusive, DT40 TDP1 no CPT 20.6µM
CC(=O)N1c2ccc(S(=O)(=O)NCCC(=O)NCc3ccc(Cl)cc3)cc2CC1C (stereo not drawn)	TDP1 cell CPT inconclusive, DT40 TDP1 no CPT 14.6µM
COc1ccc(NC(=O)CSc2ccc(-c3sc(C)nc3C)nn2)cc1OC	TDP1 cell CPT inconclusive, DT40 TDP1 no CPT 8.2µM
CC(C)NC(=O)c1ccc2c3n(nc2c1)-c1ccc(Cl)cc1CO3	TDP1 cell CPT inconclusive, DT40 TDP1 no CPT inconclusive
CCOc1ccccc1CNc1ccc2cc(S(=O)(=O)N3CCC(C)CC3)ccc2n1	TDP1 cell CPT inconclusive, DT40 TDP1 no CPT 23µM (no result: HT1080 IDH1KD tx, HT1080-NT tox)
Cc1ccccc1NC(=S)NCc1cccs1	DT40 TDP1 no CPT inconclusive
Cc1cc(=O)nc2c3ccccc3n(C(C)C(=O)NCCN3CCOCC3)n12 (stereo not drawn)	none
O=C(NCCOc1ccccc1Cl)c1cccc2c1C(=O)c1ccc(Cl)cc1S2(=O)=O	TDP1 cell CPT 23µM, DT40 TDP1 no CPT 16µM
O=C(CCC(=O)c1ccc(F)cc1)Nc1cccc(Br)c1	none
COc1ccc2c(CN3CCN(c4ccc(Cl)c(Cl)c4)CC3)cc(=O)oc2c1	TDP1 cell CPT 20.6µM, DT40 TDP1 no CPT 13µM
Cc1ccc(N/C(N)=N/c2nc(CSc3nnc(N)s3)cc(=O)[nH]2)cc1	none
C/C(=N\NC(=O)c1ccc(NS(=O)(=O)c2cccs2)cc1)c1ccccc1	none
O=S(=O)(c1ccc(F)cc1)N(Cc1nc(-c2ccccc2)no1)C1CCCCC1	TDP1 cell CPT inconclusive, DT40 TDP1 no CPT 16µM (no result: HT1080 IDH1KD tx, HT1080-NT tox)
CCOc1cc(NC(=O)c2ccccn2)c(OCC)cc1NC(=O)c1ccc(Cl)cc1	TDP1 cell CPT 1.5µM, DT40 TDP1 no CPT 1.2µM
CCS(=O)(=O)c1ncc(N(Cc2ccccc2)Cc2ccco2)c(C(=O)Nc2cccc(Cl)c2C)n1	TDP1 cell CPT inconclusive, DT40 TDP1 no CPT inconclusive (no result: HT1080 IDH1KD tx, HT1080-NT tox)
Cn1cccc1/C=N/NC(=O)c1ccco1	none
Cc1ccc(Cn2c(=O)c3cccnc3n(CC(=O)Nc3cccc(C(F)(F)F)c3)c2=O)cc1	TGFb inhibitor inconclusive, TDP1 cell CPT inconclusive, DT40 TDP1 no CPT 16.4µM
Cc1cc(C)cc(Nc2cc(C)nc3nc(-c4ccco4)nn23)c1	TGFb inhibitor inconclusive, TDP1 cell CPT 16µM, DT40 TDP1 no CPT 9.2µM (no result: HT1080 IDH1KD tx, HT1080-NT tox)
CN(C)c1nc(CN2CCCCC2c2cccnc2)nc2ccccc12 (stereo not drawn)	none (no result: TGFb inhibitor, HT1080 IDH1KD tx, HT1080-NT tox, HepG2 tox)
Cc1nc2sc(C(c3ccco3)N3CCN(C(c4ccccc4)c4ccccc4)CC3)c(O)n2n1 (stereo not drawn)	TGFb inhibitor inconclusive, TDP1 cell CPT inconclusive, DT40 TDP1 no CPT 18µM
COc1cc(SC)ccc1C(=O)NCCc1ccccc1	HT1080 IDH1KD tx inconclusive, TDP1 cell CPT 15µM
C=C1C=C(C)n2ncc(C(=O)Nc3cccc(C(=O)Nc4cccc(C(F)(F)F)c4)c3)c2N1	TDP1 cell CPT inconclusive, DT40 TDP1 no CPT inconclusive (no result: HT1080 IDH1KD tx, HT1080-NT tox)
COc1ccc(/C=C(\C#N)C(=O)NCC2CCCO2)cc1OC (stereo not drawn)	none
CC(=O)C(Cc1ccccc1)NC(=O)CN(C)Cc1ccccc1Cl (stereo not drawn)	DT40 TDP1 no CPT inconclusive
